Not all results are given here.
DT40 TDP1 CPT – DT40-hTDP1 cell growth loss with CPT | chicken DT40 Tdp1-/-;hTDP1 cells + 20 nM CPT, ATP luminescence, 48 h | Potency, µM (doses to about 46.2 µM), for inactives: top-dose activity change, negative = growth inhibition, most hits filed as inhibitors | 420,000 compounds, 12% hits | AID 686979; note: potency is the fitted concentration of half-maximal effect; % is set by controls: 0 for no effect and ±100 for the full control effect; nearly all actives have a fitted effect of over 55% in size
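Cell growth measured by CellTiter-Glo luminescence after a minimum 48 h, 37 C compound exposure with 20 nM CPT in Tdp1-knockout DT40 cells stably expressing hTDP1, seeded 400/well; qHTS titration format.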
S-ASM inh – blocks human secretory acid sphingomyelinase | P17405 | placental ASM, HMU-PC fluorogenic substrate, 60 min | Potency, µM (doses to about 57.5 µM), for inactives: at the top dose activity change, negative = inhibition, most hits filed as inhibitors | 340,000 compounds, 0.006% hits | AID 504937; note: potency is the fitted concentration of half-maximal effect
Target sequence (P17405 47-631 limits assumed): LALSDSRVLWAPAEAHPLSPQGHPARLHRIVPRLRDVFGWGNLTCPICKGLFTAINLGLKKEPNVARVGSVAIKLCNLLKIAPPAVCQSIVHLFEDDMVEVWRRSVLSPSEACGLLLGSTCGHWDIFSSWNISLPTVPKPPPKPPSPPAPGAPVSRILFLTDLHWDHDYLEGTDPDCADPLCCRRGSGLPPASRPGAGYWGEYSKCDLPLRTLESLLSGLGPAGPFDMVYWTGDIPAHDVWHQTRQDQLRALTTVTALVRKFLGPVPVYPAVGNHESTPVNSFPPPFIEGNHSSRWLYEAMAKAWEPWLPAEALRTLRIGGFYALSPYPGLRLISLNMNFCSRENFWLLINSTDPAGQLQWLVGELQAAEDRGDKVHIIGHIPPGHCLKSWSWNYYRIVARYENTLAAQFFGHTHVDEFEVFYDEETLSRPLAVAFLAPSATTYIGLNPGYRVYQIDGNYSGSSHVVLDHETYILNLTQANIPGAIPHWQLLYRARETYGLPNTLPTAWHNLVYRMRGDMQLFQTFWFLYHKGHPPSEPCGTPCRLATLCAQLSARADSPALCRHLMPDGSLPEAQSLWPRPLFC
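Human placenta-derived ASM enzyme was preincubated with compound for 10 minutes at room temperature, then given fluorogenic substrate HMU-PC0 (9 uM final) for 60 minutes at 37 °C; a pH 10 stop preceded fluorescence reading at Ex 386/Em 447 nm.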
TGFb inhibitor – TGF-b pathway inhibition; Potency, µM (titrated, usually from 46.1 µM), inactives show at the highest dose activity, negative = inhibition, hits mostly inhibitors; HepG2 CAGA-GFP TGF-b/SMAD3 reporter, GFP fluorescence, 18 h; TGF-beta stimulated, 500 pg/mL final; 410,000 compounds, 1.2% hits; AID 588855; note: potency is the fitted concentration of half-maximal effect; % is set by controls: 0 for no effect and ±100 for the full control effect; nearly all actives have a fitted effect of over 65% in size
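Per well, imaged GFP fluorescence of HEPG2 CAGA-GFP cells gives the signal; cells get compound, then TGF-beta (500 pg/mL final), 18 h at 37 degrees C; %Activity versus -TGF-beta and +DMSO controls.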
TDP1 cell noCPT – qHTS for Inhibitors of human tyrosyl-DNA phosphodiesterase 1 (TDP1): qHTS in cells in absence of CPT; Potency, µM (titrated, usually from 46.2 µM), without a hit: at the highest dose activity change, negative = growth inhibition, usual class: inhibitors; 420,000 compounds, 15% hits; DT40 Tdp1-/- hTDP1 cells, no CPT, ATP luminescence, 48 h; AID 686978, 2013; note: potency is the fitted concentration of half-maximal effect; % is set by controls: 0 for no effect and ±100 for the full control effect; nearly all actives have a fitted effect of over 55% in size
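Compound effects on proliferation are scored in DT40 Tdp1-/-;hTDP1 cells in the absence of CPT. ATP levels (CellTiter-Glo luminescence) are recorded after a ≥48 hr, 37 °C incubation.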
IL-1B inflam inh – blocks inflammasome-driven IL-1 beta release; THP-1 LPS/ATP IL-1B secretion, AlphaLISA, 16 h; stronger effect = lower value; activity change, % at 57.5 µM; 360,000 compounds, 4.7% hits; AID 743279; in the data active = activity change below about -50%; inconclusive = mostly about -30% to -49%; note: % is set by controls: 0 for no effect and ±100 for the full control effect
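THP-1 cells pretreated 1 hr with compounds (up to 57.5 uM final), then stimulated with LPS (250 ng/mL final) plus ATP (1.25 mM final); secreted IL-1B measured by AlphaLISA after 16 hr, decreased signal indicating inhibition.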
HepG2 tox-1 – kills HepG2 cells in TGF-b inhibitor counter-screen | AID 588856 | Potency, µM (doses to about 46.1 µM), without a hit: at the top dose activity change, negative = cytotoxicity, actives largely listed as cytotoxic | HepG2 CAGA-GFP viability, ATP luminescence, 18 h | 410,000 compounds, 0.76% hits; note: potency is the fitted concentration of half-maximal effect
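HepG2 CAGA-GFP cells (1000/well, DMEM with 1% FBS) received compound, then TGF-beta at 500 pg/mL final, and were incubated 18 hours at 37 degrees C. Viability was read by CellTiter-Glo luminescence. Media-only wells were set as complete cell-killing and DMSO as no toxicity.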
TGFb confirm – confirmation of TGF-b signaling inhibitors in HepG2 reporter cells; shares compounds with TGFb inhibitor; HepG2 CAGA-GFP TGF-b reporter, GFP fluorescence, 18 h; cells stimulated with TGF-beta, 500 pg/mL; Potency, µM (doses to about 46.1 µM), for inactives: top-dose activity, negative = inhibition, hits mostly inhibitors; 1,600 compounds, 63% hits; note: potency is the fitted concentration of half-maximal effect; % is set by controls: 0 for no effect and ±100 for the full control effect; nearly all actives have a fitted effect of over 65% in size
HepG2 tox-2 – counter-screen for TGF-b inhibitors: cytotoxicity in HepG2 cells. shares compounds with TGFb inhibitor. HepG2 CAGA-GFP viability, ATP luminescence, 18 h; cells stimulated with TGF-beta, 500 pg/mL. Potency, µM (series often up to 46.1 µM), for inactives: at the top dose activity, negative = cytotoxicity, hits mostly inhibitors. 1,600 compounds, 27% hits. AID 720535; note: potency is the fitted concentration of half-maximal effect; % is set by controls: 0 for no effect and ±100 for the full control effect; nearly all actives have a fitted effect of over 70% in size
TGFb CCL64 inh – TGF-b inhibition, CCL64 orthogonal assay; shares compounds with TGFb inhibitor; CCL64 CAGA-GFP reporter, TGF-b stimulated, GFP fluorescence, 18 h; Potency, µM (titrated, usually from 46.1 µM), inactives show top-dose activity, negative = inhibition, usual class: inhibitors; 1,600 compounds, 41% hits; note: potency is the fitted concentration of half-maximal effect; nearly all actives have a fitted effect of over 65% in size
COP TGFb inh – validation of TGF-b inhibitors in HepG2 COP promoter reporter; shares compounds with TGFb inhibitor; HepG2 COP-GFP TGF-b reporter, GFP fluorescence, 18 h; cells stimulated by added recombinant TGF-beta; Potency, µM (top dose mostly 46.1 µM), without a hit: at the top dose activity, negative = inhibition, most hits filed as inhibitors; 1,600 compounds, 3% hits; AID 720537; note: potency is the fitted concentration of half-maximal effect; nearly all actives have a fitted effect of over 70% in size
Numbers without * were called inactive; u = inconclusive; x = no result shown. Unless noted, calls come from the whole dose curve; as a rule, active = well fitted curve in the direction sought with a large enough effect; inconclusive = small, poorly fitted or top-dose-only effect, or another doubt; inactive = no such curve, though single readings can be large; an effect the other way counts as inactive or inconclusive.

SMILES	DT40 TDP1 CPT	S-ASM inh	TGFb inhibitor	TDP1 cell noCPT	IL-1B inflam inh	HepG2 tox-1	TGFb confirm	HepG2 tox-2	TGFb CCL64 inh	COP TGFb inh
O=C(Nc1cccc(F)c1)C1CCCCC1	-1%	1%	-6%	1%	14	-2%	x	x	x	x
CC(C)(C)C(=O)NCCCc1nc2ccccc2n1CCCOc1ccc(Cl)cc1	6.5µM*	-5%	13µM*	8.2µM*	-74*	-17%	12µM*	-14%	u	11%
NC(=O)c1oc2ccccc2c1NC(=O)c1ccc([N+](=O)[O-])o1	0.73µM*	-1%	7.1µM*	0.58µM*	-91*	-31%	4.6µM*	23µM*	u	51%
COc1ccc(Nc2ncc(C(=O)Nc3cccc(Cl)c3)c3ccccc23)cc1	u	x	u	u	x	-39%	x	x	x	x
C[C@H](CO)N1C[C@H](C)[C@@H](CN(C)S(=O)(=O)c2ccc3ccccc3c2)OCc2cnnn2CCCC1=O	3%	x	2%	u	12	-7%	x	x	x	x
COc1ccc(CC(=O)NC2CC(=O)N(c3cccc(F)c3)C2)cc1OC (stereo not drawn)	7%	x	-36%	0%	x	4%	x	x	x	x
COCCNC(=O)CCC(=O)N1Cc2cccc(OC)c2Oc2ncccc21	1%	x	7%	u	x	-4%	x	x	x	x
O=C(C[C@@H]1CC[C@@H]2[C@H](COC[C@@H](O)CN2Cc2cc(F)ccc2F)O1)NCc1ccc(F)cc1	u	x	x	u	-5	x	x	x	x	x
NC1=NCCN1CC(=O)O	0%	x	x	-2%	x	x	x	x	x	x
O=C(Nc1cccc(Cl)c1)N1Cc2ccccc2Oc2ncccc21	-9%	x	x	u	x	-9%	x	x	x	x
CCCOc1ccc(C(F)(F)F)cc1NC(=O)CCc1c(C)noc1C	u	0%	1%	u	-26	-17%	x	x	x	x
COc1ccc(/C=C2/CCCC(CN(C)C)C2=O)cc1 (stereo not drawn)	0.52µM*	-3%	6.3µM*	0.58µM*	-72*	-33%	2.6µM*	7.3µM*	4.1µM*	u
CCn1c(SCc2ccccc2F)nnc1-c1ccncc1	1%	-3%	-4%	-5%	25	-5%	x	x	x	x
